This is an account of results in PubChem BioAssay AID1852 (Sanford-Burnham Center for Chemical Genomics, 2009).

Screen size: about 2,500 compounds; about 1,100 (44%) were called active. So high a share suggests a set chosen from earlier hits. Some of the results follow. Values without a mark were called inactive.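 Rule for the calls: active = inhibition above 50% at 4 µM in the single-point screen; inactive = inhibition of 50% or less.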

This experiment is described as follows: TNF-a-driven NF-kB reporter inhibitors, primary screen, selectivity assay for NOD1/NOD2 signaling inhibitor project, cell-based, HEK293T NF-kB-Luc, luminescence (AID 1852). The note with it: TNF-a induced, 14 h, at 4 µM, stronger effect = higher value.
Regarding `CCn1nc(NS(=O)(=O)c2ccc([N+](=O)[O-])cc2)c2cc3cccc(C)c3nc21`, the inhibition was 19.3%.
Take `O=[N+]([O-])c1cc(Br)c(O)c(/C=N/Nc2nc3ccccc3s2)c1`: the inhibition is 79.2% (active).
In the case of `Cc1ccc(C(=O)O/N=C(\N)c2ccccn2)c(Cl)c1`, the inhibition was -56.4%.
`Cc1ccc(S(=O)(=O)Nc2ccc(O)c3ccccc23)c(C)c1`: the inhibition is 92.3% (active).
The figure for `Cc1oc2c(c1C(=O)NCc1cccnc1)C(=O)c1ccccc1C2=O` is 97.7% (active); for `Cc1cc(-c2n[nH]c(=S)n2/N=C/C(Br)=C/c2ccccc2)n[nH]1` it is 23.7%.
As to `CC(Oc1ccc(Br)cc1)C(=O)Nc1nc(-c2ccccn2)cs1` (stereo unspecified), the inhibition was 90.7% (active).
For the compound `CC(C)(C)c1nc(SCC(=O)Nc2nc3c(s2)CCCC3)c2ccccc2n1`, the inhibition is -17.1%.
On to `Cc1sc(NC(=O)c2ccccc2)c(C(c2ccccn2)N2CCN(CCO)CC2)c1C` (stereo unspecified), for which the inhibition is 51.9% (active).
Turning to `Cc1cccc(N2CCN(C(=O)C3CCN(c4ncnc5c4nc4n5CCCCC4)CC3)CC2C)c1` (stereo unspecified), the inhibition was 33.7%.
To `O=C(Nc1ccc(Cl)cn1)C1CCN(c2ncnc3c2nc2n3CCCCC2)CC1` belongs 76.4% (active).
To `O=c1[nH]c(=O)n(Cc2ccco2)c2c1C(C(F)(F)F)(C(F)(F)F)N=C(c1ccc(F)cc1)N2` belongs 90.9% (active); to `Cc1cc(NC(=S)NC(=O)/C=C/c2ccc(S(=O)(=O)N3CCOCC3)cc2)ccc1Br`, -18.3%; to `Cc1noc2ncnc(Oc3ccc(Cl)cc3Cl)c12`, -0.2%.
Turning to `NC(=O)c1c(NC(=O)c2ccc([N+](=O)[O-])o2)sc2c1CCCC2`, the inhibition was -24.9%.
As to `O=C(Nc1nnc(-c2cccs2)o1)c1cccc(C(F)(F)F)c1`, the inhibition is 100% (active).
With `O=C(Nc1ccc(C(F)(F)F)cc1)C1CCN(S(=O)(=O)c2ccc(N3CCCC3=O)cc2)CC1`, the inhibition is 63.7% (active).
To `Cc1cccc(NC2=C/C(=N/S(=O)(=O)c3cccs3)c3ccccc3C2=O)c1` belongs 63.9% (active); to `CC(=O)Nc1ccc(N/C=C/C(=O)c2ccc(C)cc2)cc1`, -16.4%.
To `CC(=O)N(Cc1ccc(F)cc1)C1=C(NCCc2ccccc2)C(=O)c2ccccc2C1=O` belongs 102% (active); to `Cc1ccc(-n2c3nc(=O)[nH]c(=O)c-3cc3cc([N+](=O)[O-])ccc32)cc1C`, 41.9%.
To `COc1ccc(S(=O)(=O)c2c(O)cc(C)c(NS(=O)(=O)c3ccccc3)c2C)cc1` belongs 46.9%.
Regarding `COc1ccc(-n2ncc(Cl)c(Cl)c2=O)cc1`, the inhibition is 78.2% (active).
Turning to `Cc1ccc2nc(NC(=O)CSCC(=O)OCC(=O)c3ccc(Br)cc3)sc2c1`, the inhibition is 75.2% (active).
To `O=C(/C=C/c1ccc([N+](=O)[O-])cc1)Nc1cccc(C(=O)Nc2ccccc2C(=O)O)c1` belongs 65.5% (active).
To `COc1ccc(-n2cnc3ccccc32)cc1` belongs 53.9% (active); to `CCN(CC)S(=O)(=O)c1ccc(N2CCOCC2)c(NC(=O)c2cc([N+](=O)[O-])ccc2Cl)c1`, -28.1%.
The figure for `COc1cccc(N=Nc2c(N)[nH]n3c(=O)cc(-c4ccccc4)nc23)c1` is 75.4% (active).
Turning to `CCc1cccc(CC)c1NC(=O)CN1CCc2cc(OC)c(OC)cc2C1`, the inhibition is 23.9%.
To `CC(C)CC[n+]1ccccc1/C=C/c1ccc(N(C)C)cc1` belongs 74.3% (active); to `CCC(C(=O)Nc1cccnc1)c1ccccc1` (stereo unspecified), 3.6%; to `COCCN(C(=O)CCl)C(C(=O)NC1CCCCC1)c1ccccc1C` (stereo unspecified), 56.7% (active).
To `O=[N+]([O-])c1ccc(N/N=C/c2sc(N3CCOCC3)nc2-c2ccccc2)c(S(=O)(=O)Nc2ccccc2Cl)c1` belongs 88.5% (active); to `COc1ccc2c(C(=O)CCl)c[nH]c2c1`, 66.7% (active); to `Cc1cc(F)ccc1S(=O)(=O)Nc1ccccc1C(=O)Nc1ccccc1-c1nc2ccccc2[nH]1`, 1.4%.
For the compound `Cc1ccc(-n2ncc3c2CCCC3NC(=O)c2cnccn2)cc1C` (stereo unspecified), the inhibition was 37.7%.
To `COc1ccc(-c2cc3nc(C)n(N)c(=O)c3s2)cc1` belongs 78.3% (active); to `CCN(CCn1cccn1)C(=O)CC1C(=O)NCCN1CCc1ccccc1` (stereo unspecified), 50.2% (active).
The figure for `CCOc1ccc(NC(=O)Nc2ccc3c(c2)N(C)C(=O)CS3)cc1` is 14.3%; for `Cn1cc(C(=O)CCl)c2ccccc21` it is 77.1% (active).
The figure for `N=c1c2c(n(Cc3ccc(Cl)cc3)c3c1CCC3)CCC2` is 12.4%; for `Cc1cc(C)nc(OC(C(=O)O)C(OCCc2ccccc2)(c2ccc(F)cc2)c2ccc(F)cc2)n1` (stereo unspecified) it is -13.2%.
Consider `CCc1ccc(NC(=O)C2CCN(S(=O)(=O)c3ccc4c(c3)CC(C)N4C(C)=O)CC2)cc1` (stereo unspecified), for which the inhibition is 70% (active).
To `Cc1sc2nc(C3CC3)nc(SCC(=O)N3CCc4ccccc4C3)c2c1C` belongs -10.4%.
Take `Cc1ccc(C(=O)Nc2sc3c(c2C(=O)O)CCCC3)o1`: the inhibition is -42.9%.
With `COC(=O)c1ccc(Nc2c([N+](=O)[O-])c(=O)oc3ccccc23)cc1`, the inhibition was 99.5% (active).
Take `O=c1nc(/C=C/c2ccccc2C(F)(F)F)cc(C(F)(F)F)[nH]1`: the inhibition is -14.4%.
Turning to `COc1ccc(/C=C2/SC(=S)N(CCC(=O)O)C2=O)cc1`, the inhibition was 36%.
The figure for `CCOC(=O)/C=C/S(=O)(=O)c1ccc(NC(C)=O)cc1` is 64% (active).
To `COc1cc(S(=O)(=O)n2cnc(C)c2)ccc1Br` belongs -6%; to `CCOC(=O)N1CCN(C(=O)C2CCCN(Cc3nc(-c4ccc(Cl)cc4)oc3C)C2)CC1` (stereo unspecified), 56.2% (active).
In the case of `CCOC(=O)C1=C(Cc2ccc(C)cc2)C(=O)c2ccccc2C1=O`, the inhibition is 61.3% (active).
With `O=C(COc1ccc(Cl)cc1Cl)Nc1ccc(C(=O)Nc2ccccc2C(=O)O)cc1`, the inhibition was 53.4% (active).
For `Cc1ccc(S(=O)(=O)c2ncccc2[N+](=O)[O-])cc1`, the inhibition was 52.6% (active).
The figure for `CN(C)c1ccc(-c2noc(C3CCN(S(=O)(=O)c4cccc(Cl)c4)CC3)n2)cc1` is 31%; for `COCCN(CCOC)S(=O)(=O)c1ccc(C(=O)Nc2nc(C)c(C(C)=O)s2)cc1` it is -3.7%; for `Cc1cc(NC(=O)c2ccccc2NS(=O)(=O)c2c(C)c(C)cc(C)c2C)no1` it is 9.8%.
In the case of `O=C(c1cnn(C(=O)c2ccc(O)cc2)c1)c1ccccc1O`, the inhibition is 9.9%.
To `COc1cc(/C=C/[N+](=O)[O-])ccc1OCc1cccc(C(=O)O)c1` belongs 46%; to `N#CC(C#N)=C(Nc1ccc(F)cc1)SCc1cccc(Br)c1`, 54.7% (active).
To `CCn1nc(C)c(CNC(=O)c2ccc(OC3CCN(Cc4ccccn4)CC3)cc2)c1C` belongs 50.2% (active).
For the compound `O=C(NCc1cccnc1)/C(=C\c1ccc(-c2cccc(Cl)c2)o1)S(=O)(=O)c1ccccc1`, the inhibition was 91.5% (active).
Regarding `Cc1cc(C)c(C(=O)/C=C/c2cccc3ccccc23)c(=O)[nH]1`, the inhibition was 92.8% (active).
The figure for `Cc1cccc(CN2CCN(C(=O)CCl)CC2)c1` is 36%.
The figure for `O=C(NC(=C(Cl)Cl)S(=O)(=O)c1ccc(Cl)cc1)c1ccccc1` is 97.1% (active).
Take `Cc1ccc(-c2c3c(nc4sc(C(N)=O)c(N)c24)CCC3)cc1`: the inhibition is 82.9% (active).
The figure for `O=C(NC(=S)N1CCN(Cc2ccc3c(c2)OCO3)CC1)c1cccc(Br)c1` is 76.1% (active).
To `O=C(Nc1ccc(S(=O)(=O)N2CCCCC2)cc1)c1ccc(CN2CCOCC2)cc1` belongs 73.2% (active).
To `COc1ccc(NS(=O)(=O)c2ccc(-c3cnc(C4CC4)o3)cc2)cc1OC` belongs 38.9%; to `COc1ccc(S(=O)(=O)/N=C2\C=C(Nc3ccc(O)cc3)C(=O)c3ccccc32)cc1`, 101% (active).
For the compound `COc1cc(C(=O)Nc2scc(-c3ccc(Br)cc3)c2C(=O)O)cc(OC)c1OC`, the inhibition is 21.5%.
The figure for `Cc1cccc(Sc2c(C=O)c3ccccc3n2C)c1` is 60.5% (active); for `CCOC(=O)/C=C/C(=O)Nc1ccc(S(=O)(=O)N(C)c2ccccc2)cc1` it is -15.6%.
The figure for `C=CCC1(CC=C)CCCN1C(=O)c1cc(COc2ccc(C)nc2)on1` is 52.5% (active).
Turning to `COc1ccc(CC(=O)N(Cc2ccccc2)c2ccccc2)cc1S(=O)(=O)N1CCOCC1`, the inhibition was 13.5%.
With `Cc1ccc(C)c(N2CCN(C(=O)C34CC5CC(C3)CC(n3nnc(C)n3)(C5)C4)CC2)c1`, the inhibition was 25.2%.
Turning to `Cc1cc(SCC(=O)OC/C(O)=C(\C#N)c2nc3ccccc3[nH]2)c(C)cc1Br`, the inhibition is 59.5% (active).
The figure for `COc1ccc2c(C)nc(Nc3nc(-c4ccccc4)cc(=O)[nH]3)nc2c1` is 42.1%; for `Cc1c(CCC(=O)O)c(=O)oc2cc3oc4c(c3cc12)CCCC4` it is 48.7%; for `O=C1/C(=C/c2cccc([N+](=O)[O-])c2)CCc2ccccc21` it is -28.5%.
To `CC(=O)c1cccc(NS(=O)(=O)c2ccc(NC(=O)N3CCCCC3)cc2)c1` belongs 19.3%; to `Cc1ccc(C(=O)NC2CCCc3c2cnn3-c2ccc(F)cc2F)cn1` (stereo unspecified), 71.6% (active).
In the case of `Cc1ccc(C(=O)NC(=C(Cl)Cl)S(=O)(=O)c2ccc(C)cc2)cc1`, the inhibition was 4.6%.
The figure for `COC(=O)c1sccc1NC(=O)CSc1ccccc1NS(=O)(=O)c1cc(Cl)ccc1Cl` is 39%.
The figure for `CCN(CC)S(=O)(=O)c1ccc2[nH]cc(C(=O)NCCC3=CCCCC3)c(=O)c2c1` is 38.4%; for `CSC(=S)N/N=C(\C)c1ccc(Br)cc1` it is 11.8%.
With `CN1/C(=C/c2cc[n+](C)c3ccccc23)C=Cc2ccccc21`, the inhibition was 47.9%.
To `COc1ccc(-c2cc(=O)oc3cc(OCC(=O)Nc4ccc(CCO)cc4)ccc23)cc1` belongs 38.3%; to `O=c1c(-c2ccc(Cl)cc2)coc2c(CN3CCCCC3)c(O)ccc12`, 37.4%; to `O=C(CSc1nc2nc(-c3cccs3)cc(C(F)(F)F)c2c(=O)[nH]1)Nc1c(F)c(F)c(F)c(F)c1F`, 92.5% (active).
The figure for `O=C(CCCN1C(=O)/C(=C/c2ccccc2Cl)SC1=S)NNC(=O)c1ccccc1` is -19.2%; for `c1ccc(-c2csc(Nc3ccc4c(c3)OCCO4)n2)cc1` it is -211%.
On to `N#C/C(=C(/O)COC(=O)COc1cccc(Br)c1)c1nc2ccccc2[nH]1`, for which the inhibition was 33%.
To `Cc1ccc(C(=O)NC(C#N)=C(Cl)Cl)cc1` belongs 94.7% (active); to `Cc1ccc2c(c1)CCCN2S(=O)(=O)c1cccc(C(=O)Nc2ccccc2C(=O)O)c1`, 5.4%; to `O=C(CSc1nc2scc(-c3ccccc3)c2c(=O)[nH]1)Nc1ccccc1`, 32.9%.

By inhibition is commonly meant the change of the read-out against control, counted positive when it falls.
